Details in all cases: concentration: 1 μM, replicates: in singlicate; n = 1
Test [1] relates to PRKCH.
In test [2] the test system is PRKCI.
For test [3], the system named is PRKCQ.
Test [4] deals with PRKD1.
For test [5], the system named is PRKD2.
Test [6] relates to PRKD3.
Test [7] relates to PRKG1.
Test [8] deals with PRKG2.
Test [9] has as its system T1, PRKR.
T1 construct: gene EIF2AK2

Test [10] relates to PRKX.

Structures are written as SMILES.
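Further: KINOMEscan kinase panel screen.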

Turning to `CNC(=O)c1ccc(C)c(-n2c(C)cc(OCc3ccc(F)cc3F)c(Br)c2=O)c1`, the “%Inh” value in [1] came out at 0%; in [2], 99.7%; in [3], 7%; in test [4], 0%; in test [5] it was 1%; in test [6], 0%. The “%Inh” value stood at 78% in test [7], 95.6% in [8], 0% in test [9] and 0% in test [10].

Regarding `O=C1NC(=O)C(c2ccc(Cl)cc2)=C1Nc1cccc(Cl)c1` [SB-317651], the “%Inh” value is on record as 0% in [1]; 6% in test [2]; 11% in test [3]; 38% in test [4]; 0% in test [5]; 0% in test [6]. In addition, the “%Inh” value in test [7] is listed as 3%; in test [8], 0%; in test [9], 0%; in [10], 0%.

Turning to `Cc1ccccc1Cn1ccn2c(=O)cc(N3CCOCC3)nc12` [GSK2269905], the “%Inh” value in test [1] was 20%; in test [2], 0%; in test [3], 0%; in [4], 0%; in test [5], 9%; in test [6] it was 0%. In addition, the “%Inh” value in test [7] turned out to be 19%; in test [8] it was 0%; in [9], 0%; in test [10], 0%.

For the molecule `COc1ccc(Nc2nccc(N3CCC(NC(=O)C(C)c4ccc(Cl)cc4)C3)n2)cc1` (stereo not drawn) [GSK1379735], the “%Inh” value in test [1] came to 24%; in test [2] it was 0%; in test [3], 23%; in [4], 0%; in test [5] it was 0%; in test [6], 21%. The “%Inh” value in test [7] was found to be 0%; in test [8], 80%; in test [9], 0%; in [10] it was 22%.

As to `Nc1ncnc2occ(-c3ccc4c(c3)CCN4C(=O)Cc3cc(F)ccc3F)c12` [GSK2645446], the “%Inh” value in test [1] is 0%; in test [2], 23%; in [3] it was 0%; in [4], 0%; in [5], 0%; in test [6] it was 0%. Further, the “%Inh” value in test [7] worked out at 7%; in test [8], 17%; in test [9] it was 3%; in [10], 0%.

Consider `COc1ccc2cc(-c3nc(-c4ccccc4C(C)C)[nH]c3-c3ccncc3)ccc2c1` [SB-660566], for which the “%Inh” value is 0% in test [1]; 15% in test [2]; 54% in [3]; 21% in test [4]; 0% in test [5]; 32% in test [6]. Besides, the “%Inh” value is reported as 7% in test [7], 0% in test [8], 0% in test [9] and 1% in test [10].

The record behind these values is PMC5540273 (PLoS ONE, 2017).
